Source: PubChem BioAssay
JMJD2A Tudor: qHTS Assay for Inhibitors of JMJD2A-Tudor Domain; AlphaScreen JMJD2A-Tudor / H3K4me3 peptide binding; 4.4% of 390,000 active; Potency, µM (series often up to 114 µM), hits mostly inhibitors; also: nearly all actives have a fitted effect of over 50% in size
HP1b binding inh: HTS for Inhibitors of HP1-beta Chromodomain Interactions with Methylated Histone Tails; Chromobox protein homolog 1 (Homo sapiens), P83916; AlphaScreen HP1-beta / biotin-H3K9me3 peptide binding; Potency, µM (titrated, usually from 114 µM), hits mostly inhibitors; 0.56% of 390,000 active; also: nearly all actives have a fitted effect of over 70% in size
Target sequence (P83916 whole entry, looked up): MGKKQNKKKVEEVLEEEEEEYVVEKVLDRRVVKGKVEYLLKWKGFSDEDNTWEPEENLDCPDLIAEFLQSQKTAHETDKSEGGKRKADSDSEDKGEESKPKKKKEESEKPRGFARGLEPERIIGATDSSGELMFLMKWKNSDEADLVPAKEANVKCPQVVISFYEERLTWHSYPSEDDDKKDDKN
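HP1-beta protein (50 nM final) preincubated 30 min at room temperature with biotinylated H3(1-18)K9me3 peptide (50 nM) in PBS pH 7.4, 0.01% Tween-20, then compound added for 30 min. AlphaScreen streptavidin donor/nickel chelate acceptor beads (10 ug/mL final), 30 min dark, luminescence read.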
BAZ2B inh: qHTS Assay for Inhibitors of BAZ2B. Bromodomain adjacent to zinc finger domain protein 2B (Homo sapiens), Q9UIF8. AlphaScreen BAZ2B-H3K14Ac peptide displacement. Potency, µM (series often up to 114 µM), most hits filed as inhibitors. 4.4% of 360,000 active; also: nearly all actives have a fitted effect of over 60% in size
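Protein-peptide AlphaScreen: BAZ2B 50 nM, b-H3K14Ac 50 nM, 1x PBS pH 7.4 + 0.01% Tween-20. Preincubation 30 min RT; cpd 30 min RT (top 110 uM); beads 20 min RT, light-protected.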
G9a block: qHTS Assay for Inhibitors of Histone Lysine Methyltransferase G9a; Histone-lysine N-methyltransferase EHMT2 (Homo sapiens), Q96KQ7; G9a H3K9 monomethylation, AlphaScreen, 2 h; Potency, µM (titrated, usually from 102 µM), hits mostly inhibitors; 8.8% of 350,000 active; also: nearly all actives have a fitted effect of over 75% in size
Target sequence (Q96KQ7 913-1193 limits assumed): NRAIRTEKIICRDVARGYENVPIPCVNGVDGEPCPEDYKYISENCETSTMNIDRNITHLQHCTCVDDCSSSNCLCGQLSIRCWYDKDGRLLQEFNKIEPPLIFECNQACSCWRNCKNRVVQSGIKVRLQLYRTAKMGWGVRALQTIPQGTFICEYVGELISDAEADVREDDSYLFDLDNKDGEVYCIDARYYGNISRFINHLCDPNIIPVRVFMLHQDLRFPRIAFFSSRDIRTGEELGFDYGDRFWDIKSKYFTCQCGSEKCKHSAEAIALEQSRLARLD
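Readings reflect AlphaScreen signal from monomethyl-H3K9 antibody detection. HMT at 20 nM; substrate b-H3K9 500 nM; cofactor SAM 20 uM; 2 h RT reaction; compounds tested as titrations in qHTS with 15 min preincubation.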
L3MBTL1 block: qHTS Assay for the Inhibitors of L3MBTL1; AlphaScreen L3MBTL1–H3K9me1 peptide binding; Potency, µM (titrated, usually from 57.1 µM), hits mostly inhibitors; 0.66% of 230,000 active; AID 485360, 2010; also: nearly all actives have a fitted effect of over 60% in size
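Displacement of a biotinylated histone H3(1-15) peptide monomethylated at Lys9 (75 nM) from L3MBTL1 (50 nM) was measured by AlphaScreen after a 30 min room-temperature compound incubation; cefsulodin titration served as intraplate control.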
Sfp PPTase inh: qHTS Assay for Inhibitors of Bacillus subtilis Sfp phosphopantetheinyl transferase (PPTase). Potency, µM, usual class: inhibitors. 3.5% of 310,000 active. Biochemical Sfp PPTase activity, qHTS. 4'-phosphopantetheinyl transferase ffp (Bacillus subtilis), Q9F4F7. AID 1490, 2009;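 also: the enzyme is Sfp with the accession as filed and its product quenches rhodamine fluorescence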
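After 15 min at room temperature with compound, 15 nM Sfp received 5 uM rhodamine-CoA plus 12.5 uM BHQ-2-ybbR (50 mM Hepes pH 7.6, 10 mM MgCl2). Rate came from the fluorescence difference over 30 min, ex 525/em 598 nm.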
Each line names hits and unclear results; the compound was inactive in the other large screens. An excerpt weighted towards active compounds, which were near 12% of everything screened. Calls follow the shape of the dose curve; as a rule, active = well fitted curve in the direction sought with a large enough effect; inconclusive = small, poorly fitted or top-dose-only effect, or another doubt; inactive = no such curve, though single readings can be large; an effect the other way counts as inactive or inconclusive.

COc1cccc(NC(=O)CSc2nc3ccccc3n2C)c1	JMJD2A Tudor inconclusive
CC1(C)C(=O)C(c2ccccc2)=C2CN3C(=O)N(CCc4ccccc4)C(=O)C3(Cc3ccc(C(F)(F)F)cc3)C=C21 (stereo not given)	none (no result: JMJD2A Tudor, HP1b binding inh, BAZ2B inh, G9a block, L3MBTL1 block)
COc1cc(CNc2ccc(C(=O)O)cc2)cc(Br)c1OCC(=O)NC(C)(C)C	none
COC(=O)c1ccc(N)c(N=CC2=C(O)CC(C)(C)CC2=O)c1	JMJD2A Tudor inconclusive, BAZ2B inh inconclusive
Cc1occc1C(=O)NNC(=O)Cc1ccccc1	G9a block 0.2µM
COCCCN1C(=O)C(=O)/C(=C(/O)c2ccc(C)cc2)C1/C=C/c1ccccc1 (stereo not given)	G9a block 45µM
CCOC(=O)N1CCC(N2C(=O)c3ccccc3C2Nc2cc(Cl)c(OC)cc2OC)CC1 (stereo not given)	JMJD2A Tudor inconclusive, BAZ2B inh 44.7µM, G9a block 44.7µM
COCCn1c(=O)c(CCc2ccccc2)nc2cnc(N(C)C)nc21	none (no result: JMJD2A Tudor, HP1b binding inh, BAZ2B inh, L3MBTL1 block)
Oc1ccccc1C(=S)N1CCN(C(=S)c2ccccc2O)CC1	HP1b binding inh inconclusive, G9a block 3.5µM, Sfp PPTase inh 28µM (no result: L3MBTL1 block)
CC(=O)Nc1ccc(-c2csc(NC(=O)Cc3ccccc3F)n2)cc1	G9a block 40µM (no result: L3MBTL1 block)
O=S(=O)(Nc1cccc(-c2ccc(N3CCCCC3)nn2)c1)c1ccc(Cl)s1	none (no result: L3MBTL1 block, Sfp PPTase inh)
CN1CCN(S(=O)(=O)c2cccc(C(=O)NCc3ccc(Cl)cc3)c2)CC1	none (no result: BAZ2B inh)
Cc1cccc(C)c1OCc1cc(=O)n2c(-c3ccccc3)csc2n1	none (no result: L3MBTL1 block, Sfp PPTase inh)
CCCCn1c(CCC(=O)O)nc2cc(S(=O)(=O)N(C)C)ccc21	none
CCO/C=C1/C(=O)N(c2ccccc2OC)C(=O)c2ccccc21	JMJD2A Tudor inconclusive, G9a block 28.2µM
COC(=O)c1sc(NC(=O)/C=C/c2ccc(C)o2)nc1C	G9a block inconclusive, Sfp PPTase inh inconclusive
O=C(COc1ccccc1Cl)Nc1ccccc1C(=O)N1CCCCC1	none (no result: L3MBTL1 block)
Cc1ccc(NC(=O)CN2C(=O)N/C(=C/c3ccc(C)o3)C2=O)cc1	G9a block 35µM, Sfp PPTase inh 10µM
CCn1c(C)c(P(=O)(N2CCOCC2)N2CCOCC2)c2ccccc21	none
Oc1c(/C=C/C=C/C=Nc2ccccc2)sc(=S)n1Cc1ccccc1	JMJD2A Tudor inconclusive, HP1b binding inh inconclusive, BAZ2B inh inconclusive, G9a block 2.2µM, L3MBTL1 block inconclusive, Sfp PPTase inh inconclusive
COc1ccc(N2CCN(CCCNC(=O)c3cc(Nc4ccccc4OC)nc4ccccc34)CC2)cc1	JMJD2A Tudor 35µM, HP1b binding inh inconclusive, BAZ2B inh 10µM, G9a block 10µM (no result: L3MBTL1 block, Sfp PPTase inh)
Cc1ccc(Nc2nc(CSc3nnnn3C)cs2)cc1	JMJD2A Tudor inconclusive, G9a block inconclusive
CCc1ccc(NC(=O)CC2C(=O)N(c3cccc(C)c3)C(=O)N2Cc2cccs2)cc1 (stereo not given)	none (no result: L3MBTL1 block, Sfp PPTase inh)
Cc1cc(Nc2ccccc2)c2c([N+](=O)[O-])ccc(C)c2n1	JMJD2A Tudor 50.1µM, HP1b binding inh inconclusive, BAZ2B inh 28.2µM, G9a block 11.2µM, L3MBTL1 block 15.8µM, Sfp PPTase inh inconclusive
CSCC[C@H](NC(=O)[C@H](Cc1ccccc1)NC(=O)[C@H](Cc1cnc[nH]1)NC(=O)CNC(=O)[C@@H](NC(=O)[C@H](C)NC(=O)[C@H](Cc1c[nH]c2ccccc12)NC(=O)[C@H](CCC(N)=O)NC(=O)[C@@H]1CCCN1C(=O)[C@@H](NC(=O)[C@@H]1CCC(=O)N1)C(C)C)C(C)C)C(N)=O	none (no result: JMJD2A Tudor, HP1b binding inh, BAZ2B inh, G9a block, L3MBTL1 block)
O=C(NC(=S)Nc1cccc2c(O)cccc12)c1ccco1	JMJD2A Tudor inconclusive, HP1b binding inh inconclusive, BAZ2B inh inconclusive, Sfp PPTase inh 50µM (no result: G9a block, L3MBTL1 block)
O=C1OC(c2ccc3c(c2)OCO3)=N/C1=C\c1ccc(C(=O)O)cc1	G9a block 40µM (no result: L3MBTL1 block)
COc1ccc2nc3cc(Cl)ccc3c(NCCCN3CCN(CCCNc4c5ccc(Cl)cc5nc5ccc(OC)cc45)CC3)c2c1	none (no result: JMJD2A Tudor, HP1b binding inh, BAZ2B inh, G9a block, L3MBTL1 block)
O=C(O)c1cnn2cc(-c3[nH]ncc3[N+](=O)[O-])cnc12	JMJD2A Tudor 22µM, BAZ2B inh inconclusive, G9a block inconclusive
S=c1[nH]nc(COc2ccc3ccccc3c2)o1	G9a block 0.89µM
C=CCOC(=O)C1=C(C)OC(N)=C(C#N)C1c1c(C)nn(-c2ccccc2)c1Cl (stereo not given)	none
COc1ccc2nc(SC(C)C(=O)NCC(=O)Nc3ccc(F)c(F)c3F)[nH]c2c1 (stereo not given)	G9a block 50µM (no result: Sfp PPTase inh)
CCOC(=O)N1CCC(N2C(=O)c3ccccc3C2Nc2ccc(S(=O)(=O)N3CCOCC3)cc2)CC1 (stereo not given)	G9a block 44.7µM (no result: L3MBTL1 block)
CC(=O)NC(=S)Nc1ccc(NC(=O)COc2ccc(C(C)C)cc2)cc1	BAZ2B inh inconclusive, G9a block inconclusive
CC(=O)Nc1ccc(S(=O)(=O)Oc2ccc(C(=S)N3CCCCC3)cc2)cc1	JMJD2A Tudor inconclusive, HP1b binding inh inconclusive, BAZ2B inh inconclusive, G9a block inconclusive
O=C(Cn1cc(COc2c(F)c(F)c(Br)c(F)c2F)nn1)c1ccc(O)cc1	none (no result: BAZ2B inh, G9a block, L3MBTL1 block, Sfp PPTase inh)
COc1ccccc1NC(=O)c1ncn(-c2ccccc2)n1	none (no result: L3MBTL1 block, Sfp PPTase inh)
Cc1cc(C)c([N+](=O)[O-])cc1-c1ccc(/C=N/c2c(-c3ccco3)nc3ccccn23)o1	JMJD2A Tudor 6.3µM, HP1b binding inh inconclusive, BAZ2B inh 10µM, L3MBTL1 block inconclusive, Sfp PPTase inh inconclusive
Cc1cc(C)c2nc(SC(C)C(=O)NCC(=O)Nc3ccc(F)c(F)c3F)cc(C)c2c1 (stereo not given)	G9a block 18µM
